These results are taken from PubChem BioAssay (Tox21).

Records with an inconclusive call do not appear. Where a call stands in place of a potency, no number is given. A number with no mark means an inactive call. Activity calls are given as the source filed them. Calls come from the whole dose curve; as a rule, active = well fitted inhibition curve with a large enough effect in the repeat runs; inconclusive = weak or mixed curves; inactive = flat fitted curve, though single readings scatter.
Potency is the fitted concentration of half-maximal effect.

The target of this assay is Voltage-gated inwardly rectifying potassium channel KCNH2 (Homo sapiens) (UniProt Q12809). In words: Human Ether-a-go-go-Related Gene (hERG) channel small molecule antagonists: fluorescence cell-based qHTS assay (AID 1671200). Note: nearly all actives have a fitted effect of over 50% in size. The note with it: hERG-U2OS cells, FluxOR thallium flux fluorescence; series mostly up to 76.8 µM. The text has this: National Center for Advancing Translational Sciences [NCATS]
Chain of Voltage-gated inwardly rectifying potassium channel KCNH2 (Homo sapiens) (Q12809 whole entry, looked up): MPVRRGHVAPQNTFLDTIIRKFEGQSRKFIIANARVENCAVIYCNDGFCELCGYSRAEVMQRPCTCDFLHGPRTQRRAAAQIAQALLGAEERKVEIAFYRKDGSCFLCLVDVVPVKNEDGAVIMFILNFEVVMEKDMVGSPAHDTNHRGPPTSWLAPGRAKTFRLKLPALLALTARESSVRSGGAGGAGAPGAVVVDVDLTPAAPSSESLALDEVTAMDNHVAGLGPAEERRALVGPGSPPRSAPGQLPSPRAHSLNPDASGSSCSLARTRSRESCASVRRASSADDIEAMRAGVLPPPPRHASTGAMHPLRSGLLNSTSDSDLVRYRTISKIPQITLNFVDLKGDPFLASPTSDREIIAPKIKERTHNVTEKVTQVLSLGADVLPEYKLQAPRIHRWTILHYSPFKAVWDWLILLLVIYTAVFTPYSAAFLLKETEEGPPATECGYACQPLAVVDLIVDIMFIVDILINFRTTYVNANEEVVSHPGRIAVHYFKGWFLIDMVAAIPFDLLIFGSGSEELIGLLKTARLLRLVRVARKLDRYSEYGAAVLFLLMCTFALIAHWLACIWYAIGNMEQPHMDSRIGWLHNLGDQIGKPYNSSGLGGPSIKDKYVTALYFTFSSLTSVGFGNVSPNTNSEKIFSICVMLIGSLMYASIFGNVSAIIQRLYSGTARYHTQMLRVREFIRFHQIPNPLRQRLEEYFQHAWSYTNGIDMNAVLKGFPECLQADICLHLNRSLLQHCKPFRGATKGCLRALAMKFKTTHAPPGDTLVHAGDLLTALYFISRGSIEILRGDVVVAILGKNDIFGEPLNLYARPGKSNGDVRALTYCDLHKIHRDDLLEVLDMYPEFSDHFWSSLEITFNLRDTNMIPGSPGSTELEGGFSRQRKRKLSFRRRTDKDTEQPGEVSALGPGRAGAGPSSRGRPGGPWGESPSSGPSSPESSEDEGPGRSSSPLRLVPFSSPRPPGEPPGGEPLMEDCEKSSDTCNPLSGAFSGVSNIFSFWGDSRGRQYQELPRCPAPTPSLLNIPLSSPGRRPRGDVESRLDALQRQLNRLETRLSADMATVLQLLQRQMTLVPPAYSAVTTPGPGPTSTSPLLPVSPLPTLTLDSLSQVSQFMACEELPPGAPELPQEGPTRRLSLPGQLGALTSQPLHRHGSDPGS
U.S. Environmental Protection Agency [EPA]
National Institutes of Environmental Health Sciences [NIEHS]
National Toxicology Program [NTP]
U.S. Food and Drug Administration [FDA]
Mutations in the hERG channel cause Long QT (LQT) syndrome. LQT syndrome is a cardiac disorder which can cause ventricle arrhythmia and sudden death. Additionally, compounds which block the hERG channel can cause acquired LQT syndrome. Several FDA approved drugs have been removed from the market due to their hERG blocking activity. A cell-based hERG channel inhibition assay can be used to screen chemical compounds that inhibit hERG channel. This assay measures hERG channel activity using thallium ions as surrogate ions to measure potassium into the cells.
Tox21 Assay Protocol Summary:
hERG-U2OS cells were resuspended in culture medium and dispensed into 1536-well, black wall/clear-bottom plates at 1000cells/well/3uL using a Multidrop Combi dispenser (Thermo Fisher, Waltham, MA). After plates were incubated at 37 C overnight, 3 uL of Loading Buffer provided by FluxOR II Potassium Ion Channel Assay kit (Thermo, Carlsbad, CA) was added to each well. The assay plates were then incubated at room temperature in the dark for 1h. […] After the assay plates were incubated at room temperature for 10 min, 1 uL of Stimulus Buffer provided by FluxOR II Potassium Ion Channel Assay kit was added into each well and fluorescence intensity (480nm excitation/540nm emission) was continuously measured for 2 min at 1 second intervals using a Functional Drug Screening System (FDSS) 7000EX kinetic plate reader (Hamamatsu, Japan).
In general terms: The hERG channel carries a current that helps repolarise heart muscle cells.
For the molecule `Cc1ccc(-n2[nH]c(C)c(N=Nc3cccc(-c4cccc(C(=O)O)c4)c3O)c2=O)cc1C`, the Potency entry is “inactive”.

In the case of `CC(=O)O[C@@H]1C[C@@H]2CC[C@@]1(C)C2(C)C`, the Potency result is “inactive”.

As to `Cc1cccc(C)n1`, the Potency entry was “inactive”.

As for `CC(COC(=O)c1ccccc1)OC(=O)c1ccccc1` (stereo not given), the Potency is 43.6 µM (active).

Consider `Cc1ccc(O)cn1`, for which the Potency entry was “inactive”.

In the case of `CCCCN(CCCC)CCC(O)c1cc2c(Cl)cc(Cl)cc2c2cc(C(F)(F)F)ccc12` (stereo not given), the Potency is 1.07 µM (active).

`C=CC(=C)CCC=C(C)C`: the Potency result is “inactive”.

Consider `CCCCCCCCCCOCC(O)CN` (stereo not given), for which the Potency is 23.9 µM (active).

With `CCCCCCOc1ccc(O)cc1`, the Potency entry is “inactive”.

Regarding `O=C(O)CCCCCCC(=O)O`, the Potency result is “inactive”.

For the molecule `C=C(C)CCCC`, the Potency entry is “inactive”.

On to `C1CC(COCC2CO2)CCC1COCC1CO1` (stereo not given), for which the Potency entry was “inactive”.

For the molecule `Cc1c(C(=O)O)cccc1[N+](=O)[O-]`, the Potency result was “inactive”.

As for `CCCN(CCc1cccs1)[C@H]1CCc2c(O)cccc2C1`, the Potency was 3.01 µM (active).

In the case of `C=C(C)C(=O)OCCC[Si](Cl)(Cl)Cl`, the Potency entry was “inactive”.

Regarding `CCCCCCCCCCCCCCCCCO`, the activity change, negative = inhibition was 5.95% [at 15.8 µM].

Take `CC(=O)OC(OC(C)=O)c1ccc([N+](=O)[O-])o1`: the Potency result was “inactive”.

As to `Cc1ccc2ccc3cccc4ccc1c2c34`, the Potency entry was “inactive”.

In the case of `ClC/C=C\CCl`, the Potency result was “inactive”.

In the case of `CN1CN(C)CN(C)C1`, the Potency entry was “inactive”.

Turning to `O=S(O)O`, the activity change, negative = inhibition was 4.11% [at 15.8 µM].

`NCCCCCCNCCCCCCN`: the Potency entry was “inactive”.

With `Cn1cnc2ncnc(N)c21`, the Potency result was “inactive”.

`CC(C)(C)C1=CC(=O)C=C(C(C)(C)C)C1=O`: the Potency entry is “inactive”.

Regarding `OCCCc1cccnc1`, the Potency entry is “inactive”.

On to `COc1cccc(OC)c1O`, for which the Potency entry was “inactive”.

As to `Clc1cccnc1`, the Potency entry is “inactive”.

For `c1cc(OCC2CO2)cc(OCC2CO2)c1` (stereo not given), the Potency entry is “inactive”.

For the molecule `C#CC(O)CCC` (stereo not given), the Potency result is “inactive”.

In the case of `OCCN1CN(CCO)CN(CCO)C1`, the Potency result was “inactive”.

On to `CC[N+](CC)(CC)Cc1ccccc1`, for which the Potency result was “inactive”.

As to `c1cc[nH]c1`, the Potency entry is “inactive”.

Take `CCCCCCCC(OC)OC`: the Potency result was “inactive”.

Turning to `O=C[C@H](O)[C@H](O)[C@H](O)CO`, the Potency entry was “inactive”.

For `O=C1OC(=O)c2cccc3cccc1c23`, the Potency entry was “inactive”.

On to `CN1CCN(C2Cc3ccccc3Sc3ccc(Cl)cc32)CC1` (stereo not given), for which the Potency is 0.848 µM (active).

On to `Cc1c(C)n(Cc2ccccc2)c2ccc(C(=O)OCCN(C)C)cc12`, for which the Potency was 10.7 µM (active).

In the case of `CC1CCCCC1`, the Potency result is “inactive”.

Take `O=S(=O)(O)c1cc(S(=O)(=O)O)c2ccc3c(S(=O)(=O)O)cc(S(=O)(=O)O)c4ccc1c2c43`: the activity change, negative = inhibition was 2.85% [at 15.8 µM].

Take `Cc1cn[nH]c1`: the Potency entry was “inactive”.
